Measurements from PubChem BioAssay.
For part of these data: Entries with a potency or affinity are not part of this list. Calls of active or inactive are those of the source. Unless noted, how the calls were made is not given here.

Tests used:
[1] = antimalarial activity against Dd2 strain (AID 2302;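 active means growth inhibition above 50% at the single 2 µM test dose, taken to imply half-maximal potency below 2 µM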;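 further: 0% = DMSO untreated growth and 100% = chloroquine plus artemisinin killed control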); details: P. falciparum Dd2 in RBCs, LDH growth readout, 72 h; at 2 µM; hits give high values
[2] = human hepatoma cell viability loss – ATP luminescence, cytotoxicity control for P. falciparum antimalarial project, primary screen (AID 2303;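 active means inhibition above 50%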;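 further: 0% = DMSO wells and 100% = digitonin-killed cells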); details: HepG2 viability, 24-48 h, at 10 µM, hits give high values
[3] = target: L-lactate dehydrogenase (Plasmodium falciparum (isolate CDC / Honduras)) (UniProt Q27743); experiment: PfLDH activity inhibition – cell lysate, 3D7 strain, counter-screen for P. falciparum growth inhibition project (AID 2304);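 further: 0% = vehicle and 100% = reference inhibitor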; details: P. falciparum 3D7 crude extract, LDH APAD/NBT absorbance; at 2 µM; hits give high values
[4] = inhibition of 3D7 malaria parasite growth – strain 3D7 (AID 2306);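 further: 0% = DMSO wells and 100% = chloroquine plus artemisinin control wells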; details: P. falciparum 3D7 erythrocytic growth, LDH absorbance, 72 h; at 2 µM; hits give high values
[5] = target: Calcium-dependent protein kinase 1 (Plasmodium falciparum (isolate 3D7)) (UniProt P62344); experiment: PfCDPK1 kinase inhibitors, biochemical, TCAMS library (AID 1159585; cut-off not given, nearly all actives have IC50 up to about 0.98 µM;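 further: inhibitors leave more ATP so luminescence rises with inhibition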); details: recombinant PfCDPK1, Kinase-Glo ATP depletion luminescence
[6] = target: Plasmodium falciparum protein kinase 6 (PK6, PF3D7_1337100) (UniProt Q8IDW1); experiment: PfPK6 kinase inhibitors, biochemical, TCAMS library (AID 1159586); details: recombinant PfPK6, Kinase-Glo ATP depletion luminescence
[7] = target: Protein kinase 7 (PK7), Plasmodium falciparum 3D7 (PF3D7_0213400) (UniProt Q7YTF7); experiment: inhibition of Plasmodium PK7 catalytic activity – biochemical, TCAMS antimalarial set, Kinase-Glo luminescence (AID 1159587); details: recombinant PfPK7, Kinase-Glo ATP depletion luminescence
[8] = target: Calcium-dependent protein kinase 4 (Plasmodium falciparum (isolate 3D7)) (UniProt Q8IBS5); experiment: PfCDPK4 kinase inhibitors, biochemical, TCAMS library (AID 1159588; cut-off not given, nearly all actives have IC50 up to about 0.91 µM); details: recombinant PfCDPK4, Kinase-Glo ATP depletion luminescence
Calcium-dependent protein kinase 4 (Plasmodium falciparum (isolate 3D7)), sequence (Q8IBS5 whole entry, looked up): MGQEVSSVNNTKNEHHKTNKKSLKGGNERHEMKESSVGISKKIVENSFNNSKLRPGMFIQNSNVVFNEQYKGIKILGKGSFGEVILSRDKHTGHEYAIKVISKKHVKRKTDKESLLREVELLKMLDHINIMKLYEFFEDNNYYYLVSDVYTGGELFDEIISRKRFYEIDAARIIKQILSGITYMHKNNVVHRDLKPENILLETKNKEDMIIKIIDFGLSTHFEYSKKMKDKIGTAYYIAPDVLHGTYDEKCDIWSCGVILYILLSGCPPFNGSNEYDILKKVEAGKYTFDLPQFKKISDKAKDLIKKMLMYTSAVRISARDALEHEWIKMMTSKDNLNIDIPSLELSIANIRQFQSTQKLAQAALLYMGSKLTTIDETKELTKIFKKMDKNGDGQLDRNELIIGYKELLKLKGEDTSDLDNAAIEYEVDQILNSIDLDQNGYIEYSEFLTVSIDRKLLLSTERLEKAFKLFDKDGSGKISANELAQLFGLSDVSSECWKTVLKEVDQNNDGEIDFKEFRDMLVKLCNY

L-lactate dehydrogenase (Plasmodium falciparum (isolate CDC / Honduras)), sequence (Q27743 whole entry, looked up): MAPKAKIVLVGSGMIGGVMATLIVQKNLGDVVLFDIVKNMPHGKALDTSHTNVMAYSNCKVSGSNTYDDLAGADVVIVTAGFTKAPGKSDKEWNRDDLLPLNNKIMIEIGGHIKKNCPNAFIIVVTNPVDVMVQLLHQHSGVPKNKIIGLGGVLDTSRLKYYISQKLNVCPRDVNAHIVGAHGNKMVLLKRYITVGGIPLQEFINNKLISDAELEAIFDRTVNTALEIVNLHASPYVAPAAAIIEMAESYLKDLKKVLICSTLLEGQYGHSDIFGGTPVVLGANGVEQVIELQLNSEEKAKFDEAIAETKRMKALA
Protein kinase 7 (PK7), Plasmodium falciparum 3D7 (PF3D7_0213400), sequence (Q7YTF7 1-343): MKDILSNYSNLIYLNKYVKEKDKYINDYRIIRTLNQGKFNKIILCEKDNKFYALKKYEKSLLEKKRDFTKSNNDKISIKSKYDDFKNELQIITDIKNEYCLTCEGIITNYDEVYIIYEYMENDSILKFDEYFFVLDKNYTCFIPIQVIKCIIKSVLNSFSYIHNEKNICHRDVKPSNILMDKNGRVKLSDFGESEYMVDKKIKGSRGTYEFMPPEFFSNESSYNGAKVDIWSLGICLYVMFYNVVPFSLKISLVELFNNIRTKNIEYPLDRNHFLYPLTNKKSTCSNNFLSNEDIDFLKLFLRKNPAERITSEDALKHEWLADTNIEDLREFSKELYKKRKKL
Calcium-dependent protein kinase 1 (Plasmodium falciparum (isolate 3D7)), sequence (P62344 whole entry, looked up): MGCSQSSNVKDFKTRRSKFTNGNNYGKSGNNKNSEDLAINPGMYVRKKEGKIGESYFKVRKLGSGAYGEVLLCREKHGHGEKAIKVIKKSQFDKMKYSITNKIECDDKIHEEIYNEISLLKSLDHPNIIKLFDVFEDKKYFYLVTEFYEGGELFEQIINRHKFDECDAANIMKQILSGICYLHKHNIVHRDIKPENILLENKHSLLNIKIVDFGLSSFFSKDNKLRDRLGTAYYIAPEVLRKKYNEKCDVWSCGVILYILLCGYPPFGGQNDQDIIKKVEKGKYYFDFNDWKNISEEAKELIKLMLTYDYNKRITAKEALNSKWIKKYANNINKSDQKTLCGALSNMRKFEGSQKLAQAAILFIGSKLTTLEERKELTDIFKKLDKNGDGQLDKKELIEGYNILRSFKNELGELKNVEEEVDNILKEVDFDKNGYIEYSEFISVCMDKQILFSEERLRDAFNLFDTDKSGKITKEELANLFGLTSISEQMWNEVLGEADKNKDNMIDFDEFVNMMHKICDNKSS
Plasmodium falciparum protein kinase 6 (PK6, PF3D7_1337100), sequence (Q8IDW1 1-305): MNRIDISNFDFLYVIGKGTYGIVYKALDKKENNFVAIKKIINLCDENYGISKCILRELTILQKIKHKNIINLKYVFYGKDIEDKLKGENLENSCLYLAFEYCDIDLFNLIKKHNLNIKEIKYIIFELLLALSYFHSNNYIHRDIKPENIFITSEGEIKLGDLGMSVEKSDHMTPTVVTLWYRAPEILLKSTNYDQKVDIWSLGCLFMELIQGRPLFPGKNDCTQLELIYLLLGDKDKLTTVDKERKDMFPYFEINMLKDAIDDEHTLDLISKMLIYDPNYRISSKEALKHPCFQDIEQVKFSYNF

CCc1cccc(NC(=O)c2ccc(CN3CCCN(CC4CCCCC4)CC3)cc2)c1
inactive: growth inhibition [1] 36% | inhibition [2] 44% | inhibition [3] 0% | outcome [5] | outcome [6] | outcome [7] | outcome [8]
active: growth inhibition [4] 84%

CCOc1ccc2nc(C)cc(NN=Cc3cccnc3)c2c1
inactive: inhibition [2] 18% | inhibition [3] 1% | outcome [5] | outcome [6] | outcome [7] | outcome [8]
active: growth inhibition [1] 100% | growth inhibition [4] 102%

Cc1cc(C(=O)Nc2ccc(-c3nc4ccccc4[nH]3)cc2)ccc1[N+](=O)[O-]
inactive: growth inhibition [1] 47% | inhibition [3] 1% | outcome [5] | outcome [6] | outcome [7] | outcome [8]
active: inhibition [2] 55% | growth inhibition [4] 101%

COc1ccc(Cn2c(Nc3cccc(C(F)(F)F)c3)nc3cc(C(=O)NCCN4CCCC4)cnc32)cc1Cl
inactive: growth inhibition [1] 31% | inhibition [2] 10% | inhibition [3] 0% | outcome [5] | outcome [6] | outcome [7] | outcome [8]
active: growth inhibition [4] 97%

O=C(/C=C/c1ccc(Cl)c(Cl)c1)NCCCCCN1CCC(c2c[nH]c3c(-c4ccccc4)cccc23)CC1
inactive: growth inhibition [1] 40% | inhibition [3] -2% | outcome [5] | outcome [6] | outcome [7] | outcome [8]
active: inhibition [2] 74% | growth inhibition [4] 99%

Fc1ccc(CNc2ncc(-c3ccsc3)c(-c3nccs3)n2)cc1
active: growth inhibition [1] 77% | growth inhibition [4] 94%
inactive: inhibition [2] 7% | inhibition [3] -2% | outcome [5] | outcome [6] | outcome [7] | outcome [8]

Cc1[nH]c(C)c(-c2ccc(OCc3ccc(F)cc3)cc2)c(=O)c1Br
active: growth inhibition [1] 97% | growth inhibition [4] 98%
inactive: inhibition [2] 16% | inhibition [3] -2% | outcome [5] | outcome [6] | outcome [7] | outcome [8]

CCOC(=O)c1[nH]c(-c2cc(Cl)nc(Cl)c2)nc1NC(=S)NCc1ccc(NS(C)(=O)=O)cc1
active: growth inhibition [1] 98% | growth inhibition [4] 100%
inactive: inhibition [2] -1% | inhibition [3] -1% | outcome [5] | outcome [6] | outcome [7] | outcome [8]

CC(CCc1ccccc1)NCC(O)c1ccc2c3c(cccc13)S(=O)(=O)N2C (configuration not stated)
inactive: inhibition [2] 16% | inhibition [3] 3% | outcome [5] | outcome [6] | outcome [7] | outcome [8]
active: growth inhibition [1] 99% | growth inhibition [4] 99%

CC(C)CCCC(C)(C)NC[C@@H](O)[C@H](Cc1ccccc1)NC(=O)c1cc(NC(C)C)cc(N2CCCCS2(=O)=O)c1
active: growth inhibition [1] 98% | growth inhibition [4] 98%
inactive: inhibition [2] 2% | inhibition [3] -1% | outcome [5] | outcome [6] | outcome [7] | outcome [8]

OCCOCCNCc1cccc(C#Cc2cc3ncnc(Nc4ccc(OCc5cccc(F)c5)c(Cl)c4)c3s2)n1
active: growth inhibition [4] 96%
inactive: growth inhibition [1] 46% | inhibition [2] 35% | inhibition [3] 0% | outcome [5] | outcome [6] | outcome [7] | outcome [8]

Cc1cc(NC(=O)Nc2ccc(I)c(OCCN(C)C)c2)ccc1Br
active: growth inhibition [4] 101%
inactive: growth inhibition [1] 42% | inhibition [2] 18% | inhibition [3] 4% | outcome [5] | outcome [6] | outcome [7] | outcome [8]

Cc1[nH]c(C)c(-c2ccc(Oc3cccc(Cl)c3)cc2)c(=O)c1Cl
inactive: inhibition [2] 40% | inhibition [3] -3% | outcome [5] | outcome [6] | outcome [7] | outcome [8]
active: growth inhibition [1] 97% | growth inhibition [4] 99%

CN(C)CCC1CCCc2ccc(NC(=O)Nc3cccc(Cl)c3Cl)cc21 (configuration not stated)
active: growth inhibition [4] 93%
inactive: growth inhibition [1] 11% | inhibition [2] 44% | inhibition [3] 5% | outcome [5] | outcome [6] | outcome [7] | outcome [8]

C[C@@H](Nc1nc(NCc2ccccc2)c2sccc2n1)c1ccccc1
inactive: inhibition [2] 31% | inhibition [3] -4% | outcome [5] | outcome [6] | outcome [7] | outcome [8]
active: growth inhibition [1] 75% | growth inhibition [4] 91%

COc1ccc(CN2CCC(CNC(C)c3cccc4ccccc34)CC2)cc1 (configuration not stated)
active: inhibition [2] 58% | growth inhibition [4] 102%
inactive: growth inhibition [1] 26% | inhibition [3] -2% | outcome [5] | outcome [6] | outcome [7] | outcome [8]

Cc1sc(NC(=O)Cc2cccc(C(F)(F)F)c2)nc1-c1cccc(Cl)c1
active: growth inhibition [1] 95% | growth inhibition [4] 101%
inactive: inhibition [2] 15% | inhibition [3] -3% | outcome [5] | outcome [6] | outcome [7] | outcome [8]

S=C(NCCCCCN1CCC(c2c[nH]c3ccccc23)CC1)Nc1ccc(Cl)c(Cl)c1
inactive: growth inhibition [1] 31% | inhibition [3] -3% | outcome [5] | outcome [6] | outcome [7] | outcome [8]
active: inhibition [2] 89% | growth inhibition [4] 101%

O=C(Nc1ccccc1)N(Cc1ccc(-c2ccc(CNCc3ccc4c(c3)OCO4)cc2)cc1)C1CCN(Cc2ccccc2)CC1
active: growth inhibition [4] 98%
inactive: growth inhibition [1] 41% | inhibition [2] 21% | inhibition [3] -1% | outcome [5] | outcome [6] | outcome [7] | outcome [8]

Cc1cccc2[nH]c(-c3ccc(-c4cccc(CN5CCCC(N)C5)c4)s3)nc12 (configuration not stated)
inactive: inhibition [2] 17% | inhibition [3] 4% | outcome [5] | outcome [6] | outcome [7] | outcome [8]
active: growth inhibition [1] 94% | growth inhibition [4] 100%

COc1cc(C=Cc2ccc3ccccc3n2)cc(Br)c1OCC(=O)N(C)C
inactive: inhibition [2] 28% | inhibition [3] 3% | outcome [5] | outcome [6] | outcome [7] | outcome [8]
active: growth inhibition [1] 87% | growth inhibition [4] 99%

O=[N+]([O-])c1cccc(CNCC2CCN(Cc3ccc(C(F)(F)F)cc3)CC2)c1
inactive: growth inhibition [1] 23% | inhibition [2] 7% | inhibition [3] 2% | outcome [5] | outcome [6] | outcome [7] | outcome [8]
active: growth inhibition [4] 101%

COCCCNc1sc(S(=O)(=O)c2ccccc2)nc1S(=O)(=O)c1ccc(Cl)cc1
active: growth inhibition [1] 87% | growth inhibition [4] 95%
inactive: inhibition [2] -7% | inhibition [3] 4% | outcome [5] | outcome [6] | outcome [7] | outcome [8]

CCNc1cc(C(=O)N[C@@H](Cc2cccc(F)c2)[C@H](O)CNC(C)CCCC(C)C)cc(N2CCCCS2(=O)=O)c1 (some centres not stated)
inactive: inhibition [2] -3% | inhibition [3] -4% | outcome [5] | outcome [6] | outcome [7] | outcome [8]
active: growth inhibition [1] 97% | growth inhibition [4] 98%

CCN(CC)CCCNc1nccc(N2CCc3ncnc(Nc4ccc(OCc5cccc(F)c5)c(Cl)c4)c3C2)n1
inactive: inhibition [3] 7% | outcome [5] | outcome [6] | outcome [7] | outcome [8]
active: growth inhibition [1] 95% | inhibition [2] 100% | growth inhibition [4] 101%

Cc1cccn2c(=O)c3cc(C(=O)NC4CCCCC4)c(=N)n(CCCn4ccnc4)c3nc12
inactive: growth inhibition [1] 8% | inhibition [2] 1% | inhibition [3] -1% | outcome [5] | outcome [6] | outcome [7] | outcome [8]
active: growth inhibition [4] 102%

CC1(C)N=C(N)N=C(N)N1OCc1cccc(Cl)c1Cl
active: growth inhibition [1] 75% | inhibition [2] 68% | growth inhibition [4] 92%
inactive: inhibition [3] -1% | outcome [5] | outcome [6] | outcome [7] | outcome [8]

CC(C)NCc1cccc(-c2cccc(-c3nc4ccccc4[nH]3)c2)c1
inactive: growth inhibition [1] 22% | inhibition [2] 11% | inhibition [3] -2% | outcome [5] | outcome [6] | outcome [7] | outcome [8]
active: growth inhibition [4] 100%

Cc1cccc2[nH]c(-c3cccc(-c4ccc(NC(=O)Nc5ccc6c(c5)OCO6)cc4)c3)nc12
active: growth inhibition [1] 86% | inhibition [2] 80% | growth inhibition [4] 101%
inactive: inhibition [3] -3% | outcome [5] | outcome [6] | outcome [7] | outcome [8]

CC(=O)Nc1ncc(C(=O)Nc2cccc(-c3ccc(-c4nc5ccccc5[nH]4)cc3)c2)s1
active: growth inhibition [1] 66% | growth inhibition [4] 101%
inactive: inhibition [2] 12% | inhibition [3] -9% | outcome [5] | outcome [6] | outcome [7] | outcome [8]

Cc1nn(-c2ccc(Cl)cc2)c2[nH]c(CN3CCN(c4cccc(Cl)c4)CC3)cc(=O)c12
inactive: inhibition [2] 0% | inhibition [3] -3% | outcome [5] | outcome [6] | outcome [7] | outcome [8]
active: growth inhibition [1] 98% | growth inhibition [4] 98%

CC(C)c1ccc2c(c1)c(SC(C)(C)C)c(CC(C)(C)C#N)n2Cc1ccc(Cl)cc1
inactive: inhibition [2] -3% | inhibition [3] 8% | outcome [5] | outcome [6] | outcome [7] | outcome [8]
active: growth inhibition [1] 95% | growth inhibition [4] 96%

N#Cc1cccc(CN2CCCN(Cc3ccc(C(=O)Nc4ccc(Cl)cc4)cc3)CC2)c1
inactive: growth inhibition [1] 21% | inhibition [2] 48% | inhibition [3] 1% | outcome [5] | outcome [6] | outcome [7] | outcome [8]
active: growth inhibition [4] 98%

C[C@@H]1CN(C(c2cccc(O)c2)c2cccc(C(=O)N(C)c3cccc(F)c3)c2)[C@@H](C)CN1C(c1cccc(O)c1)c1cccc(C(=O)N(C)c2cccc(F)c2)c1 (some centres not stated)
active: growth inhibition [1] 85% | growth inhibition [4] 91%
inactive: inhibition [2] 0% | inhibition [3] 0% | outcome [5] | outcome [6] | outcome [7] | outcome [8]

COc1ccccc1CCNc1nc(C)cc(N[C@@H](CC(C)C)C(=O)Nc2ccccc2)n1
inactive: inhibition [2] 16% | inhibition [3] -2% | outcome [5] | outcome [6] | outcome [7] | outcome [8]
active: growth inhibition [1] 76% | growth inhibition [4] 101%

COc1ccc2nccc([C@@H](O)CN3CCC(NCc4cc5cccnc5[nH]4)CC3)c2n1
inactive: growth inhibition [1] 0% | inhibition [2] 7% | inhibition [3] -2% | outcome [5] | outcome [6] | outcome [7] | outcome [8]
active: growth inhibition [4] 90%

Cc1nnsc1C(=O)Nc1cccc(-c2cccc(-c3nc4ccccc4[nH]3)c2)c1
inactive: growth inhibition [1] 34% | inhibition [2] 14% | inhibition [3] 1% | outcome [5] | outcome [6] | outcome [7] | outcome [8]
active: growth inhibition [4] 100%

COc1ccc(N2CCN(C(CNC(=O)C3CCCCC3)c3ccc4c(c3)OCO4)CC2)cc1 (configuration not stated)
inactive: inhibition [2] 1% | inhibition [3] -1% | outcome [5] | outcome [6] | outcome [7] | outcome [8]
active: growth inhibition [1] 83% | growth inhibition [4] 92%

c1ccc2c(c1)ncn2-c1ccnc(Nc2ccncc2)n1
active: growth inhibition [1] 80% | growth inhibition [4] 89%
inactive: inhibition [2] 0% | inhibition [3] -3% | outcome [5] | outcome [6] | outcome [7] | outcome [8]
